IL1B secr inh – inflammasome signaling inhibition, IL-1 beta readout; THP-1 LPS/ATP IL-1B secretion, AlphaLISA, 16 h; stronger effect = lower value; activity change, % at 57.5 µM; actives 4.7% (n = 360,000); in the data active = activity change below about -50%; inconclusive = mostly about -30% to -49%; note: % is set by controls: 0 for no effect and ±100 for the full control effect
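THP-1 cells pretreated 1 hr with compounds (up to 57.5 uM final), then stimulated with LPS (250 ng/mL final) plus ATP (1.25 mM final); secreted IL-1B measured by AlphaLISA after 16 hr, decreased signal indicating inhibition.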
BCR signal inh – blocks chronic active B-cell receptor signaling; ABC-DLBCL IkBa-CBG/CBR reporter, luminescence ratio, 4 h; Potency, µM (top dose mostly 46.1 µM), without a hit: at the highest dose activity change, negative = inhibition, most hits filed as inhibitors; actives 0.05% (n = 340,000); active = well fitted inhibition curve with a large enough effect in the signal ratio, with a control signal flat, not every such curve was filed as active; inconclusive = small, poorly fitted or top-dose-only effect, or effect the other way, or a change in a side signal; the % refers to the signal ratio;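 note: potency is the fitted concentration of half-maximal effect; plate controls were basal doxycycline-induced cells for no effect and cells given 10 µM MG132 for full effect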
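TMD8 human ABC-DLBCL cells with doxycycline-inducible IκBα–green luciferase fusion and unfused red luciferase, in 0.5% FBS medium; compounds up to 46 uM, 4 h at 37C. Green/red luminescence ratio, filter-overlap corrected, fitted to concentration-response curves.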
SW480 rerep – DNA re-replication induction in SW480 cells | SW480 DNA re-replication, Hoechst DNA content imaging, 48 h | Potency, µM (titrated, usually from 46.1 µM), for inactives: at the highest dose re-replication activation, usual class: activators | actives 1.8% (n = 340,000); note: potency is the fitted concentration of half-maximal effect; % of control where 0% means no effect; nearly all actives have a fitted effect of over 55% in size
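Image-based read-out: total Hoechst fluorescence of nuclei (405 nm excitation, 500-530 nm emission), with hits raising the fraction of high-intensity nuclei. SW480 colon cells incubated 48 hr with compounds at 37 C.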
MCF10A rerep – inducers of DNA re-replication in MCF 10A breast cells; MCF 10A DNA re-replication, Hoechst nuclear intensity, 48 h; actives 2.9% (n = 350,000); AID 624296; Potency, µM (titrated, usually from 46.1 µM), without a hit: top-dose activity, positive = re-replication, actives largely listed as activators; note: potency is the fitted concentration of half-maximal effect; % of control where 0% means no effect; nearly all actives have a fitted effect of over 50% in size
DT40 TDP1 CPT – growth inhibition of DT40 Tdp1-/-;hTDP1 cells with camptothecin (screen for TDP1 inhibitors); chicken DT40 Tdp1-/-;hTDP1 cells + 20 nM CPT, ATP luminescence, 48 h; Potency, µM (series often up to 46.2 µM), for inactives: at the top dose activity change, negative = growth inhibition, actives largely listed as inhibitors; actives 12% (n = 420,000); note: potency is the fitted concentration of half-maximal effect; % is set by controls: 0 for no effect and ±100 for the full control effect; nearly all actives have a fitted effect of over 55% in size
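Chicken DT40 Tdp1-/- cells stably complemented with human TDP1 were seeded at 400 cells/well in medium containing 20 nM camptothecin, exposed to pin-transferred compounds, and grown at 37 °C for at least 48 hr. Viability was read as ATP luminescence.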
DT40 TDP1 no CPT – qHTS for Inhibitors of human tyrosyl-DNA phosphodiesterase 1 (TDP1): qHTS in cells in absence of CPT. DT40 Tdp1-/- hTDP1 cells, no CPT, ATP luminescence, 48 h. Potency, µM (series often up to 46.2 µM), for inactives: at the highest dose activity change, negative = growth inhibition, usual class: inhibitors. actives 15% (n = 420,000); note: potency is the fitted concentration of half-maximal effect; % is set by controls: 0 for no effect and ±100 for the full control effect; nearly all actives have a fitted effect of over 55% in size
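Camptothecin absent (DMSO only). Human TDP1-complemented DT40 knockout cells, 400 cells/well, 37 °C for minimum 48 hr; ATP measured via CellTiter-Glo, 30 min dark incubation, luminescence.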
The depositor's hits bear a star; ? = inconclusive; . = no result given; [ ] = remark or other dose. This is a sample that favours compounds with a hit; in the whole collection about 19% have one here. Unless noted, calls come from the whole dose curve; as a rule, active = well fitted curve in the direction sought with a large enough effect; inconclusive = small, poorly fitted or top-dose-only effect, or another doubt; inactive = no such curve, though single readings can be large; an effect the other way counts as inactive or inconclusive.

SMILES | IL1B secr inh | BCR signal inh | SW480 rerep | MCF10A rerep | DT40 TDP1 CPT | DT40 TDP1 no CPT
O=C(O)CSc1ncnc2nc[nH]c12 | 10 | 1% | -2% | -3% | -7% | -10%
Cc1noc(C)c1S(=O)(=O)N(Cc1ccccc1)C(C)C | 23 | 6% | -12% | 0% | 16% | 0%
CC(Sc1ncnc2sc(-c3ccccc3)cc12)C(=O)N1CCNC1=O (configuration not stated) | -15 | -1% | -19% | -8% | 18µM* | ?
Cc1ccc(S(=O)(=O)/C=C/C#N)cc1 | . | . | . | . | 1.3µM* | 0.65µM*
CCOC(=O)C1CCCN(C(=O)c2[nH]c(C(F)(F)F)nc2-c2ccccc2)C1 (configuration not stated) | 22 | . | . | . | 1% | 1%
O=C(Oc1ccccc1)N1CCC2(CCCN(c3cccc(-c4ccccc4)c3)C2)CC1 | . | . | . | . | -30% | ?
COc1cccc(CC2(CO)CCCN(Cc3cnn(-c4ccccc4)c3)C2)c1 (configuration not stated) | ? | 6% | ? | -9% | ? | 26µM*
CCc1cc(C(=O)NC2CCCc3c2cnn3-c2cccc(C)c2C)n(C)n1 (configuration not stated) | ? | 0% | 9% | ? | 0.21µM* | 0.16µM*
CC(NC(=O)COC(=O)c1ccc[nH]c1=O)c1ccccc1 (configuration not stated) | 9 | ? | -4% | -4% | -7% | -16%
C=CCNc1nc2cc(-c3ccc(C(=O)N4CCOCC4)cc3)sc2c(=O)n1C | 13 | . | . | . | 16µM* | ?
Cc1cc(C)nc(/N=C(\N)Nc2cc([N+](=O)[O-])ccc2C)n1 | . | 1% | 1% | -1% | ? | -21%
Cc1nn(Cc2ccc(Cl)c(Cl)c2)c(C)c1NC(=O)c1sc2ccccc2c1Cl | -9 | 0% | 1% | ? | ? | 15µM*
C/C(N[C@@H]1CSCC1O)=C1/C(=O)CC2[C@@H]1C2(C)C (some centres not stated) | . | . | . | . | -9%[9.04 µM] | 5%[9.04 µM]
CC(C)Oc1ccc(CNS(=O)(=O)c2ccc(-c3cc(C(F)(F)F)on3)s2)cc1 | . | . | . | . | -15% | -21%
Cc1c(Nc2nc(-c3cccc([N+](=O)[O-])c3)cs2)c(=O)n(-c2ccccc2)n1C | -13 | 7% | ? | 2% | -5% | -15%
CCc1cccc(C)c1NC(=S)NCC(c1cccnc1)N1CCOCC1 (configuration not stated) | 15 | -2% | -2% | -5% | -3% | -18%
C/C(Cl)=C\Cn1c(O)c(N=O)c2ccccc21 | -98* | ? | 3% | 23% | -15% | -21%
CCCNC(=O)C1(CC2CC(c3ccccc3)=NO2)CCN(C(=O)C2(C)CC2)CC1 (configuration not stated) | 5 | . | -6% | -22% | -7% | -2%
COc1cc(OC)c(NS(=O)(=O)c2cc(-c3cnc(C)o3)ccc2OC)cc1Cl | . | . | . | . | 21µM* | 13µM*
Cc1ccc(S(=O)(=O)N2CCN(c3nc(-c4cccnc4)nc4ccccc34)CC2)cc1 | . | . | . | . | 13µM* | 11µM*
CCN(CC)C(=O)C1=C(C)N(Cc2ccc(C(C)(C)C)cc2)C(=O)C(CC(=O)NCCCN(C)C)C1 (configuration not stated) | -12 | . | . | . | -8% | -4%
Cc1nc(N2CCCCC2)c2c(-c3cccs3)csc2n1 | 14 | ? | 2% | 21µM* | ? | ?
COc1cc2c(C(=O)N3CCN(c4cccc(Cl)c4)CC3)cn(CC(C)C)c(=O)c2cc1OC | 0 | ? | 5% | 12% | 23µM* | ?
Cc1csc(SCC(=O)NCC2Cc3cc(-c4cncnc4)ccc3O2)n1 (configuration not stated) | . | . | . | . | 2% | -18%
COc1ccccc1NC(=O)CN1CCC(n2nnc3cc(F)ccc32)CC1 | -26 | 0% | -10% | 12% | 16µM* | ?
SMILES | IL1B secr inh | BCR signal inh | SW480 rerep | MCF10A rerep | DT40 TDP1 CPT | DT40 TDP1 no CPT
O=S(=O)(/C=C/c1cccc(Br)c1)N1CCOCC1 | -18 | -3% | -18% | 3% | -20% | 21%
CCCN(CCC)S(=O)(=O)c1ccc(C(=O)Nc2nc(-c3ccccc3)c(C(=O)OCC)s2)cc1 | 19 | ? | 1% | ? | ? | ?
Cc1ccc(C2(C)NC(=O)N(CC(=O)NCCN3C(=O)S/C(=C\c4cccnc4)C3=O)C2=O)cc1 (configuration not stated) | -30 | . | 5.8µM* | 40% | ? | -25%
O=C(Nc1ccc(Oc2ccccc2)cc1)C1CC1 | -20 | ? | 4% | -2% | 21µM* | 18µM*
Oc1cccc(-c2nc3ccccc3s2)c1 | 48 | 24% | -4% | 2% | -29% | ?
CCc1cccc(C)c1NC(=O)Nc1ccc2c(c1)OCO2 | -20 | 1% | -4% | -2% | 2% | -18%
Cc1csc(NC(=O)CCc2c(C)nc3cc(-c4ccc(Cl)cc4)nn3c2C)n1 | 38 | ? | -4% | 1% | 18µM* | 13µM*
CC(NC(=O)c1ccc(F)cc1Cl)C1CC2CCC1C2 (configuration not stated) | -12 | ? | -6% | 4% | 0% | -20%
COCCCNC(=O)c1c(NC(=O)Cc2coc3cc(C)ccc23)sc2c1CCCC2 | . | . | . | . | 16µM* | 16µM*
CCCN1C(=O)c2ccccc2NC1c1ccc(OC)c(COc2cccc(OC)c2)c1 (configuration not stated) | . | . | . | . | ? | 16µM*
CCOc1ccccc1CNc1ccc2cc(S(=O)(=O)N3CCC(C)CC3)ccc2n1 | . | . | . | . | ? | 23µM*
CCCNC(=O)C(Cc1ccc(F)cc1)NC(=O)c1ccccc1 (configuration not stated) | 4 | ? | 4% | 0% | -25% | -16%
CCC/C=N/NC(=O)c1cc(-c2ccccc2)nc2ccccc12 | 22 | ? | -4% | -2% | -10% | ?
CCOC(=O)C1=C(COC(=O)c2ccc(Cl)nc2)NC(=O)NC1C (configuration not stated) | 7 | . | -3% | -4% | 0% | 1%

High-throughput results deposited in PubChem by National Center for Advancing Translational Sciences (NCATS).
